Assay outcomes deposited in PubChem by National Center for Advancing Translational Sciences (NCATS).
Six1-Eya2 blk: inhibitors of human Six1/Eya2 interaction. 0.56% of 360,000 active. activity change, % (concentration not given with the values). AlphaScreen GST-Six1/His-Eya2 binding, biochemical; active compounds read low. Q15475+O00167; in the data active = activity change below about -65%; inconclusive = mostly about -30% to -63%
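Six1/Eya2 binding was read as AlphaScreen signal after compounds were pinned into GST-Six1 plus His-tagged Eya2 (5X stock 250/500 nM) in pH 8.0 Tris/NaCl/TCEP buffer, beads added, then incubated 1 h, 37 C, dark.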
HP1b binding inh: inhibitors of HP1-beta chromodomain binding to methylated histone tails; AlphaScreen HP1-beta / biotin-H3K9me3 peptide binding; Potency, µM (top dose mostly 114 µM), usual class: inhibitors; 0.56% of 390,000 active; AID 540317; note: nearly all actives have a fitted effect of over 70% in size
Target sequence (P83916 whole entry, looked up): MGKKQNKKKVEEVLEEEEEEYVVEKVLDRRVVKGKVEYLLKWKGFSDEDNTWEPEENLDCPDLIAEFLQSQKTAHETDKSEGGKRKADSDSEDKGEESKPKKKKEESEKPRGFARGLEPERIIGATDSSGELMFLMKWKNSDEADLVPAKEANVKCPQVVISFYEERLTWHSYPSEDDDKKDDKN
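AlphaScreen: HP1-beta (50 nM) preformed 30 min with biotin-H3(1-18)K9me3 peptide (50 nM) in PBS pH 7.4, 0.01% Tween-20. Compound added for 30 min at RT, then streptavidin donor/nickel chelate acceptor beads (10 ug/mL) for 30 min.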
BAZ2B block: blocks human BAZ2B; AlphaScreen BAZ2B-H3K14Ac peptide displacement; Potency, µM (series often up to 114 µM), most hits filed as inhibitors; 4.4% of 360,000 active; AID 504333; note: nearly all actives have a fitted effect of over 60% in size
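In this displacement format the biotinylated H3(5-23) peptide acetylated at Lys14 serves as ligand at 50 nM, with BAZ2B at 50 nM in PBS pH 7.4 containing 0.01% Tween-20. Donor and acceptor beads are 10 ug/mL final.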
CtBP-E1A blk: inhibitors of CtBP/E1A interaction; 0.49% of 340,000 active; activity change, % (no concentration beside the values); AlphaScreen GST-E1A/His-CtBP binding, 1536-well; active compounds read low; AID 651724; in the data active = activity change below about -65%; inconclusive = mostly about -30% to -63%
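Homogeneous bead-based format: GST-tagged E1A captured on glutathione donor beads, His-tagged CtBP on nickel acceptor beads; compounds precede bead addition by 2 h at 37 °C.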
G9a inh: blocks human histone lysine methyltransferase G9a; Q96KQ7; Potency, µM (series often up to 102 µM), actives largely listed as inhibitors; 8.8% of 350,000 active; G9a H3K9 monomethylation, AlphaScreen, 2 h; note: nearly all actives have a fitted effect of over 75% in size
Target sequence (Q96KQ7 913-1193 limits assumed): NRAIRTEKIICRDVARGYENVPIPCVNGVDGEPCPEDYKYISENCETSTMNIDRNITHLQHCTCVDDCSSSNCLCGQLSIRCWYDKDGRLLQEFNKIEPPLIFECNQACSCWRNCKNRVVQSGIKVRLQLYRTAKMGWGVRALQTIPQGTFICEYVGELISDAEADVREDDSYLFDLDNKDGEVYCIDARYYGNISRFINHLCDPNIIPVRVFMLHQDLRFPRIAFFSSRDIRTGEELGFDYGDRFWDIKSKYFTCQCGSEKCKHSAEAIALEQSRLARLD
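Compounds were preincubated with 20 nM G9a for 15 min, after which biotinylated H3K9 peptide (500 nM) and SAM (20 uM) started a 2 h room-temperature reaction. Monomethylated product was quantified by antibody-based AlphaScreen chemiluminescence.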
JMJD2A Tudor: JMJD2A Tudor domain (human) inhibition; Potency, µM (doses to about 114 µM), hits mostly inhibitors; AlphaScreen JMJD2A-Tudor / H3K4me3 peptide binding; AID 504339; 4.4% of 390,000 active; note: nearly all actives have a fitted effect of over 50% in size
A number is an active result; - = inactive; ? = inconclusive; . = no result given; [ ] = remark or other dose. The list is not random: actives were taken first. Their share in the collection is about 10%. Unless noted, calls come from the whole dose curve; as a rule, active = well fitted inhibition curve with a large enough effect; inconclusive = small, poorly fitted or top-dose-only effect; inactive = no such curve, though single readings can be large or run the other way.

SMILES | Six1-Eya2 blk | HP1b binding inh | BAZ2B block | CtBP-E1A blk | G9a inh | JMJD2A Tudor
NCCCC[C@H]1NC(=O)[C@H](CCC(=O)O)NC(=O)c2cc([N+](=O)[O-])cc(I)c2OCC[C@@H](C(N)=O)NC1=O | ? | - | - | - | 25.1µM | 50.1µM
CSCCC(NC(=O)c1ccccc1Cl)C(=O)N1CCCCC1 (stereo not given) | - | - | - | . | -[12.7 µM] | -
COC(=O)c1ccccc1NC(=O)Cc1nc(-c2ccccc2)sc1-c1ccc(C)cc1 | - | - | - | - | 45µM | -
COc1cc(OC)cc(C(=O)OCC(=O)Nc2nnc(-c3ccccc3)o2)c1 | ? | - | . | ? | . | 50.1µM
CNC(=O)NC(=O)CSc1ccc(S(=O)(=O)N(C)C2CCCCC2)cn1 | - | - | - | - | ? | -
Cc1cc(C)c(NC(=O)CSCc2c(C)noc2C)c(Cl)c1 | - | - | - | - | 40µM | -
CC1(C)CC(=O)C2=C(C1)OC(N)=C(C#N)C21CCN(C(=O)OCc2ccccc2)CC1 | - | - | - | - | -[2.33 µM] | -
O=C(Nc1cccc(C(=O)O)c1)/C(=C\c1ccccc1)NC(=O)c1cccc2ccccc12 | - | - | - | . | -[0.501 µM] | -
COc1ccccc1NC(=O)C1=C(C)Nc2nc(-c3ccco3)nn2C1c1ccccc1F (stereo not given) | . | - | - | . | - | -
CN1CCN(CCC(=O)Nc2ccc(C3CCCC3)cc2)CC1 | - | - | ? | - | 32µM | -
CCCOc1cccc(-c2cc(-c3n[nH]c(=S)n3CC)c3ccccc3n2)c1 | - | - | ? | - | -[0.0925 µM] | ?
O=[N+]([O-])c1cccc(/C=N/N2CCN(Cc3ccccc3)CC2)c1 | - | - | 25µM | - | ? | ?
CC(=O)NC(CC(=O)OCC(=O)c1c(N)n(C)c(=O)n(C)c1=O)c1ccccc1 (stereo not given) | - | - | - | - | - | 13µM
COc1ccc(C2=NS(=O)(=O)N(C)C(C(=O)NC(C)c3ccccc3)=C2)cc1OC (stereo not given) | - | - | - | - | - | -
CC1(C(=O)NCc2cccs2)Cc2c(-c3ccc(C(N)=O)cc3)ccnc2O1 (stereo not given) | - | . | . | - | . | .
Cc1nc2ccccn2c1C(=O)NNC(=S)Nc1ccccc1 | - | - | - | - | - | -
CC1CCN(c2ccc(C(=O)O)cc2NS(=O)(=O)c2ccc(Br)cc2)CC1 | - | - | - | - | 28.2µM | -
Cc1cccc(N2CCN(C(=O)COc3ccc4c(c3)CCC4)CC2C)c1 (stereo not given) | - | - | ? | - | - | -
FC(F)(F)c1ccccc1CN1CCC(Cc2ccccc2)CC1 | - | ? | - | - | 22.4µM | 12.6µM
O=C(NCC(c1ccco1)N1CCc2ccccc21)c1c(F)cccc1F (stereo not given) | - | - | ? | - | -[2.33 µM] | -
COc1ccc(NC(=S)N/N=C/c2cccn2Cc2ccccc2F)cc1 | - | - | - | - | ? | -
c1ccc(Cc2ccc(OCCn3cncn3)cc2)cc1 | - | - | - | - | - | -
CCOc1ccccc1OCCC(=O)NNC(=O)Cn1nc(C)cc1C | - | - | - | - | - | -
O=C(CSc1nnc(CNC(=O)c2ccco2)o1)Nc1ccccc1F | - | - | - | - | 25µM | -
CC(C)[C@H](CO)NC(=O)[C@H]1O[C@@H](n2ccc(=O)[nH]c2=O)[C@H](O)[C@@H]1O | - | . | . | - | . | .
CCOc1ccc(NC(=O)C2CCCN(S(=O)(=O)c3cccc4nsnc34)C2)cc1 (stereo not given) | - | - | - | - | - | -
C[C@@H]1COc2cc(N3CCC[C@H]3CO)ccc2S(=O)(=O)N1 | - | . | . | - | . | .
Cc1noc(C)c1COC(=O)C1CCN(S(=O)(=O)c2c(Cl)cccc2Cl)CC1 | - | - | - | - | -[0.501 µM] | -
CCC(CC)C(=O)Nc1cccc(C(=O)NCc2ccco2)c1 | - | - | 56µM | - | ? | ?
